Measurements: PubChem BioAssay AID1159580 (chemical genetic matrix, 2015)
Several values for one entry are separate records, joined by “and”; a condition that tells them apart may be missing. Identical values can stand only once. Screen size: about 5,500 compounds; about 2,000 (36%) were called active. Inconclusive results (about 18%) are left out. Cut-off read from the data, not from the text of the source: active = normalized growth mostly below about 0.91 (no sharp cut-off); inconclusive = no clear call, values can overlap the other calls; inactive = mostly above about 0.92. The list shows a part of the results.

Assay: chemical genetic growth profiling, strain panel (AID 1159580);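 note: tested at 20 µM; growth read once vehicle control cultures reached saturation at 30 °C; 1 = growth at the plate median or of vehicle wells; lower values mean less growth of the strain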
Settings: S. cerevisiae deletion strains, growth OD

Measured: normalized growth

N[C@@H](CCC(=O)N[C@@H](CS)C(=O)NCC(=O)O)C(=O)O
inactive: locus YAL021C, strain ccr4, active compounds read low 1 | locus YAL026C, strain drs2, active compounds read low 1.04 | locus YAL030W, strain snc1, active compounds read low 0.986 | locus YBL061C, strain skt5, active compounds read low 1.01 | locus YBR009C, strain hhf1, active compounds read low 0.988 | locus YBR021W, strain FUR4, active compounds read low 1.05 | locus YBR023C, strain chs3, active compounds read low 1.01 | locus YBR171W, strain sec66, active compounds read low 0.981 | locus YBR229C, strain ROT2, active compounds read low 1.01 | locus YBR231C, strain swc5, active compounds read low 0.972 | locus YBR279W, strain paf1, active compounds read low 1 | locus YCL011C, strain gbp2, active compounds read low 1.01 | locus YCL016C, strain dcc1, active compounds read low 1.02 | locus YCL029C, strain bik1, active compounds read low 0.998 | locus YCL061C, strain MRC1, active compounds read low 0.99 | locus YCL069W, strain vba3, active compounds read low 1.01 | locus YCR088W, strain abp1, active compounds read low 0.998 | locus YDL005C, strain med2, active compounds read low 0.985 | locus YDL035C, strain GPR1, active compounds read low 1.01 | locus YDL040C, strain nat1, active compounds read low 0.989 | locus YDL074C, strain BRE1, active compounds read low 0.987 | locus YDL101C, strain DUN1, active compounds read low 0.991 | locus YDL185W, strain tfp1, active compounds read low 0.947 | locus YDL192W, strain arf1, active compounds read low 0.988 | locus YDR001C, strain nth1, active compounds read low 0.993 | locus YDR069C, strain doa4, active compounds read low 0.975 | locus YDR101C, strain arx1, active compounds read low 0.992 | locus YDR137W, strain rgp1, active compounds read low 1.03 | locus YDR159W, strain sac3, active compounds read low 0.943 | locus YDR162C, strain NBP2, active compounds read low 0.998 | locus YDR195W, strain ref2 0.927 | locus YDR297W, strain sur2, active compounds read low 0.984 | locus YDR318W, strain mcm21, active compounds read low 0.993 | locus YDR334W, strain swr1, active compounds read low 0.998 | locus YDR335W, strain msn5, active compounds read low 0.987 | locus YDR388W, active compounds read low 0.998 | locus YDR392W, strain spt3, active compounds read low 1 | locus YDR502C, strain sam2, active compounds read low 0.987 | locus YEL003W, strain gim4, active compounds read low 0.992 | locus YEL037C, strain rad23, active compounds read low 0.995 | locus YEL061C, strain CIN8 (second series), active compounds read low 0.996 | locus YEL061C, strain CIN8, active compounds read low 0.991 | locus YER015W, strain faa2, active compounds read low 1 | locus YER016W, strain bim1, active compounds read low 1.02 | locus YER110C, active compounds read low 0.971 | locus YER111C, strain swi4, active compounds read low 1.01 | locus YER155C, strain BEM2 (second series), active compounds read low 0.963 | locus YER155C, strain BEM2, active compounds read low 0.998 | locus YER167W, strain BCK2, active compounds read low 1 | locus YFR010W, strain ubp6, active compounds read low 1 | locus YGL078C, strain dbp3, active compounds read low 0.99 | locus YGL086W, strain mad1, active compounds read low 0.987 | locus YGL167C, strain pmr1, active compounds read low 0.988 | locus YGL173C, strain kem1, active compounds read low 0.977 | locus YGL227W, strain vid30, active compounds read low 0.992 | locus YGL240W, strain doc1, active compounds read low 0.973 | locus YGL248W, strain PDE1, active compounds read low 0.999 | locus YGL253W, strain hxk2, active compounds read low 1.02 | locus YGR135W, strain pre9, active compounds read low 0.978 | locus YGR252W, strain gcn5, active compounds read low 0.995 | locus YHR013C, strain ard1, active compounds read low 0.996 | locus YHR027C, strain rpn1, active compounds read low 1.01 | locus YHR030C, strain SLT2, active compounds read low 0.992 and 0.922 | locus YHR079C, strain IRE1 (second series), active compounds read low 0.985 | locus YHR079C, strain IRE1, active compounds read low 0.928 | locus YHR094C, strain hxt1, active compounds read low 0.996 | locus YHR129C, strain ARP1, active compounds read low 1 | locus YHR142W, strain chs7, active compounds read low 1.03 | locus YHR200W, strain rpn10, active compounds read low 0.981 | locus YIL066C, strain RNR3, active compounds read low 1.01 | locus YIL073C, strain SPO22, active compounds read low 0.952 | locus YIL125W, strain kgd1, active compounds read low 0.996 | locus YIR030C, strain dcg1, active compounds read low 0.991 | locus YJL092W, strain hpr5, active compounds read low 0.998 | locus YJL095W, strain BCK1 (second series), active compounds read low 1.01 | locus YJL095W, strain BCK1, active compounds read low 0.97 and 1.03 | locus YJL115W, strain asf1, active compounds read low 0.972 | locus YJL129C, strain trk1, active compounds read low 0.975 | locus YJL134W, strain LCB3, active compounds read low 0.995 | locus YJL154C, strain vps35, active compounds read low 0.998 | locus YJL164C, strain tpk1, active compounds read low 1.01 | locus YJL166W, strain qcr8, active compounds read low 0.973 | locus YJL168C, strain set2, active compounds read low 0.994 | locus YJL187C, strain SWE1 (second series), active compounds read low 0.987 | locus YJR043C, strain POL32, active compounds read low 0.992 | locus YJR066W, strain TOR1, active compounds read low 0.923
